From ChEMBL document CHEMBL3433997, “St. Jude Leishmania screening dataset” (2016)

Key:
Assay type in all cases: functional
[1] = molecular target: Solute carrier family 2, facilitated glucose transporter member 1 (Homo sapiens) (UniProt P11166); experiment: ST_JUDE_LEISH: Cytotoxicity at 2uM final concentration against transgenic Leishmania Mexicana promastigotes LmGLUT1 that are glucose transport deficient and complemented with the human glucose transporter GLUT1. Activity is measured by DNA content using SYBR green in vitro
[2] = molecular target: Hexose transporter 1 (Plasmodium falciparum) (UniProt O97467); experiment: ST_JUDE_LEISH: Cytotoxicity at 2uM final concentration against transgenic Leishmania Mexicana promastigotes LmPfHT that are glucose transport deficient and complemented with the Plasmodium falciparum hexose transporter. Activity is measured by DNA content using SYBR green in vitro
[3] = molecular target: Glucose transporter (Leishmania mexicana) (UniProt O61059); experiment: ST_JUDE_LEISH: Cytotoxicity at 2uM final concentration against transgenic Leishmania Mexicana promastigotes LmGT2 that are glucose transport deficient and complemented with the L. Mexicana glucose transporter 2. Activity is measured by DNA content using SYBR green in vitro

Solute carrier family 2, facilitated glucose transporter member 1 (Homo sapiens), sequence (P11166 whole entry): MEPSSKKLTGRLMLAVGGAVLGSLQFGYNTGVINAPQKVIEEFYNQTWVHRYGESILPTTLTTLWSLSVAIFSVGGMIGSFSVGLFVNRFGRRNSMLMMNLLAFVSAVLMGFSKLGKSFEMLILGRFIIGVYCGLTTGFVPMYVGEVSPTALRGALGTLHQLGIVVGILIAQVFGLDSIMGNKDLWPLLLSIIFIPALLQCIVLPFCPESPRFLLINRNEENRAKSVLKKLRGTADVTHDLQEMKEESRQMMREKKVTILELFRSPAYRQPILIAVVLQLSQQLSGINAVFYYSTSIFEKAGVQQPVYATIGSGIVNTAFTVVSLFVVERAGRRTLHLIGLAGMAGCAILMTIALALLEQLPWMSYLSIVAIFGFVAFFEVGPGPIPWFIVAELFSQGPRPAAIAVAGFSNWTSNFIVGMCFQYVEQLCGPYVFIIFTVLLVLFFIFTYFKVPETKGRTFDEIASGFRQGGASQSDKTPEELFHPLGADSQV

SMILES | inhibition [1] [%] | inhibition [2] [%] | inhibition [3] [%]
O=C(Nc1ccc(Cl)cc1)Nc1cccc(-c2ccc(-c3nc4cc(F)ccc4[nH]3)cc2)c1 | 6.12 | 1.78 | 4.76
COc1cc(C=CC(=O)N2CCC(CCN3CCC(c4c[nH]c5ccccc45)CC3)CC2)cc(OC)c1 | 4.99 | 6.56 | 3.47
Cc1sc2ccc(Cl)cc2c1S(=O)(=O)Nc1ccc2nccc(N3CC(C)NC(C)C3)c2c1 (stereo not drawn) | 3.66 | 4.16 | 6.32
O=[N+]([O-])c1ccc(/C=N/Nc2cc(-c3ccccc3)nc3ccccc23)o1 | 9.16 | 7.41 | 5.71
COc1ccc(-c2csc(NC(=O)CCC(=O)O)n2)cc1OC | 0.77 | 1.36 | 3.83
O=C(COc1ccccc1)Nn1cnc2ccccc21 | 3.76 | 0.83 | 0.3
COc1ccccc1C1CCN(C2CCC(NC(=O)/C=C/c3cc(F)cc(F)c3)CC2)CC1 (stereo not drawn) | -1.84 | -1.17 | -2.6
CC(=O)Nc1cc(C(=O)Nc2cccc(-c3csc(-c4nc5ccccc5[nH]4)c3)c2)ccc1C | 10.5 | 9.84 | 9.18
N#Cc1ccc2c(c1)CCN(CCC1CCC(NC(=O)/C=C/c3cccc4ccccc34)CC1)CC2 (stereo not drawn) | 4.36 | 9.02 | 2.63
N#Cc1cncc(-c2nc3c(N4CCC(N5CCCC5)CC4)cccc3n2CCNCc2ccccc2)c1 | 0.91 | 0.8 | 3.98
CCNc1cc(C(=O)N[C@@H](Cc2ccccc2)[C@H](O)CNC2(CC(C)C)CC2)cc(N2CCCCS2(=O)=O)c1 | -1.54 | 4.02 | -0.34
CC1CN(c2cnn(C/C=C/c3ccc(NC(=O)c4ccc(Cl)cc4)cc3)c(=O)c2Cl)CC(C)N1 (stereo not drawn) | -0.22 | -0.3 | -1.49
Cc1nnsc1C(=O)Nc1cccc(-c2ccc(-c3nc4cc(F)ccc4[nH]3)s2)c1 | 1.06 | 0.37 | -2.44
Cc1cccc2nc(-c3cccc(-c4cccc(CNCC5CCCO5)c4)c3)[nH]c12 (stereo not drawn) | 1.16 | 0.17 | 1.17
O=C1C(c2ccccc2)=C(Nc2ccc([N+](=O)[O-])cc2)c2ccccc21 | 6.69 | 9.53 | 2.14
Cc1ccc(C)c(S(=O)(=O)NCC2CCN(Cc3ccc(O)cc3)CC2)c1 | 41.3 | 7.78 | -2.61
CC(=O)N/N=C/[C@H](CCc1ccccc1)NC(=O)[C@H](CC(C)C)NC(=O)c1ccc(OCCN2CCOCC2)cc1 | 2.92 | 6.88 | 3.05
CC(C)NCc1ccc(-c2ccc(-c3nc4cc(C(F)(F)F)ccc4[nH]3)cc2)cc1 | 1.09 | -1.61 | 2.69
COc1ccc2nccc(N/N=C/c3cccc([N+](=O)[O-])c3)c2c1 | 3.18 | 2.68 | 4.33
CC(C)CN1CCC(COc2ccc3ncn(-c4cc(O[C@H](C)c5ccccc5C(F)(F)F)c(C(N)=O)s4)c3c2)CC1 | 77.7 | 74.7 | 60.6
Cc1cc(N[C@@H](Cc2ccccc2)C(=O)NCCCOC(C)C)nc(NCCc2ccc(F)cc2)n1 | 5.75 | 2.58 | 0.38
O=C(/C=C/c1ccc(Cl)c(Cl)c1)NCCCCCN1CCC(NC(=O)Nc2cc(Cl)cc(Cl)c2)CC1 | 8.59 | 9.64 | 9.93
Brc1ccccc1CNc1ccnc(NCCn2ccnc2)n1 | -0.91 | 0.05 | 0.03
COc1cc(F)c2ncc(F)c([C@@H](O)CN3CCC(NCc4cc5c(cn4)OCCO5)CC3)c2c1 | 1.43 | 2.18 | 2.06

SMILES | inhibition [1] [%] | inhibition [2] [%] | inhibition [3] [%]
Oc1ccc2nc(Nc3ccccc3)nc(NCCc3ccccc3)c2c1 | 7.22 | 6 | 5.72
Cc1ccc(Cn2nc(Cl)c(N3CCNCC3)cc2=O)cc1NC(=O)Nc1ccc(-c2ccccc2)cc1 | 1.36 | 5.15 | 6.75
CN1CCC(c2c[nH]c3ccc(NC(=O)Nc4ccc(-c5ccncc5)cc4Cl)cc23)CC1 | 1.45 | 1.38 | 2.14
CCN(CC)CCCC(C)Nc1c2cc(OC)ccc2nc2cc(Cl)c([N+](=O)[O-])cc12 (stereo not drawn) | 1.29 | 0.73 | 0.82
O=C(N[C@@H](Cc1ccccc1)C(=O)NC1CCCCCC1)c1ccc(O)c(-c2ccc(Cl)c(Cl)c2)c1 | 3.99 | 3.77 | 3.08
COc1cc2c(cc1S(=O)(=O)c1ccc(NC(=O)c3cccc(C(F)(F)F)c3)cc1)CCN(C)CC2 | 1.16 | 0.62 | 1.88
COc1ccc2nccc([C@@H](O)CN3C4CCC3CC(NCc3ccc5c(n3)NC(=O)CS5)C4)c2n1 (stereo partly drawn) | 1.63 | 1.76 | -2.06
N#Cc1ccc(-c2ccc(C(=O)NC3CCN(CCN4CCc5c(cccc5C(F)(F)F)C4)CC3)cc2)cc1 | -0.45 | -0.02 | 1.46
FC(F)(F)c1ccc2c(C=Cc3ccncc3)c[nH]c2c1 | 3.67 | 3.37 | 4.76
C(=NNc1nc2ccccc2[nH]1)c1ccccc1OCc1ccccc1 | 4.25 | 6.99 | 3.06
COc1cc(SC)c(Br)cc1-c1nc2ccncc2[nH]1 | 3.09 | 2.12 | 4.52
C=CCn1ccc2c3c(N)nc(N)nc3ccc21 | 66 | 79.6 | 44.1
CCC(Cc1cnc2nc(N)nc(N)c2n1)c1ccc(C(=O)O)cc1 (stereo not drawn) | 1.41 | 1.88 | 2.49
Cc1cc(N)c2cc(NC(=O)/C=C/c3ccccc3)ccc2n1 | -0.18 | 0.45 | -0.79
C=CCN1C(=O)CN(S(=O)(=O)c2ccc(-n3nc(C)cc3C)cc2)C1=S | 3.32 | 3.89 | 2.49
O=C(Cc1ccccc1)NC(c1ccccc1)c1ccc2cccnc2c1O (stereo not drawn) | 2.31 | 0.51 | -1.17
COc1ccc(Nc2ccnc3cc(Cl)ccc23)cc1OC | 10.1 | 10.7 | 7.28
c1cncc(NCc2ccc(-c3cc4ccncc4cc3OC3CCNCC3)s2)c1 | 4.74 | 5.2 | 4.54
O=C(NCCc1ccccc1)[C@H](Cc1ccccc1)Nc1ccnc(NCC2CCCCC2)n1 | -0.55 | 2.47 | 0.61
CC1CN(c2cnn(Cc3ccc(NC(=O)Nc4cccc(C(F)(F)F)c4)cc3)c(=O)c2Cl)CC(C)N1 (stereo not drawn) | 3.97 | 3.35 | -1.12
O=C(CCc1cccnc1)Nc1cccc(-c2ccc(-c3nc4cc(C(F)(F)F)ccc4[nH]3)cc2)c1 | 9.2 | 7.53 | 6.85
CN1CCC(N2CCN(c3ccc4c(=O)nc(CCc5cccc(F)c5F)n(CC(=O)N(C)Cc5ccc(-c6ccc(C(F)(F)F)cc6)cc5)c4n3)CC2)CC1 | -0.12 | 0.33 | 6.67
O=C(Nc1ccc2c(c1)CCC2)c1nc(N2CCN(c3ccncc3)CC2)ccc1Cl | 1.84 | 1.86 | 1.75
CN1CCN(c2ccc(Nc3c(C(N)=O)cnc4cc(-c5ccoc5)ccc34)cc2C(F)(F)F)CC1 | 2.31 | 2.21 | 2.01

SMILES | inhibition [1] [%] | inhibition [2] [%] | inhibition [3] [%]
COc1ccc(CNCc2ccccc2)cc1-c1cccc(S(=O)(=O)NCCN2CCCC2)c1 | 1.03 | 1.05 | -3.15
CC(CNc1nc(NCC(c2ccccc2)c2ccccc2)c2nc[nH]c2n1)c1ccccc1 (stereo not drawn) | 3.92 | 5 | 3.73
O=C(Nc1cc(Cl)cc(Cl)c1)c1cc(Cl)c(=O)n(Cc2ccc(Cl)cc2)c1 | 3 | 5.94 | -0.15
N=C(N)Nc1cccc(NC(=O)Nc2cccc(NC(=N)N)c2)c1 | 6.92 | 4.83 | 3.86
COc1ccccc1CN1CCC(NC(=O)c2ccc(-c3cccc(Cl)c3)s2)CC1 | 8.99 | 8.66 | 2.23
Nc1ncc(-c2ccc3ncccc3c2)c(N)n1 | 0.18 | 0.97 | 1.18
COc1ccc2c(=O)c3ccc(OC)cc3[nH]c2c1 | 1.08 | -2.12 | -0.67
Cc1nc(C)c(-c2ccc(Oc3ccc(OC(F)(F)F)cc3)cc2)c(OC(=O)c2ccc(CN(C)C)cc2)c1Cl | 10.9 | 8.12 | 8.96
CNC(=O)C(C)N(c1ccc(Cl)cc1)c1nc(C(C)(C)C)cs1 (stereo not drawn) | -1.9 | -2.14 | 3.15
COc1ccccc1N=C1SC(=Cc2cn(CC(=O)N3CCCc4ccccc43)c3ccccc23)C(=O)N1C1CCCCC1 | 2.84 | 0.47 | -1.37
CCC(CC)(Cc1ccccc1)NC(=O)[C@H](CC1CCCCC1)Nc1ccc(C#N)c2ccccc12 | -1.5 | -0.75 | -0.23
Cc1ccc(CN2CCN(Cc3cccc(NC(=O)c4cccs4)c3)CC2)cc1C | 2.28 | 2.39 | 1.91
COc1ccc2nccc(NCC3(O)CCN(CC(O)c4ccc5c(c4)NC(=O)CS5)CC3)c2n1 (stereo not drawn) | 3.39 | 2.49 | 2.58
COc1c(Br)cc(Br)cc1-c1ccc(CN2C3CCCC2CCC3)[nH]1 | 4.44 | 7.84 | 2.48
O=C(N[C@@H](CC1CCCCC1)C(=O)NCCN1CCCC1)c1ccc(O)c(-c2ccc(Cl)c(Cl)c2)c1 | 0.12 | 0.41 | 0.58
CC(C)C1CCc2nc(N)nc(N)c2C1 (stereo not drawn) | 2.52 | 4.4 | 0.91
CCCCCN1CCCN(Cc2cccc(NC(=O)c3cc4ccccc4s3)c2)CC1 | 1.99 | 1.5 | 3.66
Clc1cccc(C23N/C(=N\c4nc5ccccc5[nH]4)NC2(c2ccccc2)N/C(=N\c2nc4ccccc4[nH]2)N3)c1 (stereo not drawn) | 5.03 | 4.69 | 4.94
NCC1CCCN1Cc1ccc(-c2cccc(-c3nc4cc(F)ccc4[nH]3)c2)cc1 (stereo not drawn) | 3.25 | 1.31 | 1.35
Nc1nc(N)c2c(ccc3[nH]c(-c4ccccc4Cl)nc32)n1 | 77.1 | 69.7 | 61.8
CC1(C)N=C(N)N=C(N)N1OCc1ccc2c(c1)OCO2 | 9.15 | 6.63 | 13.4
CCn1cnc2c(N3CCCS3(=O)=O)cc(C(=O)N[C@@H](Cc3ccccc3)[C@H](O)CNC(C)(C)c3cccc(C(F)(F)F)c3)cc21 | 3.01 | 2.45 | 2.04
O=C(Nc1ccc(Cn2ncc(N3CCCNCC3)c(Cl)c2=O)cc1)Nc1ccc(SC(F)(F)F)cc1 | 3.57 | 10.1 | -1.22
